Source: ChEMBL document CHEMBL3988442, “University of Dundee, Small-Polar-MMV Screening Library” (2021)
About 950 (1.4%) of roughly 69,000 compounds showed an effect of 50% or more. The sample as a whole holds a higher share of strong results than the screen did.

System: Mycobacterium tuberculosis
Experiment: Cornell M. t heat shock assay; note: in the data most compounds retested in dose-response had high values
Type: functional, organism-based
Parameters: dose or concentration left out as unconfirmed

Row | Structure (SMILES) | Percent Effect [%]
1 | COc1cccc(CN2CC(O)CN(C(=O)C(C)(C)C)CC2=O)c1OC (stereo not drawn) | 90.93
2 | Nc1cc(N2CCCC(COc3ccc(F)cc3)C2)nc(N)n1 (stereo not drawn) | 0.7864
3 | CCOCC1CN(C(=O)N(C)C)Cc2nnn(CC3CC3)c21 (stereo not drawn) | 1.23
4 | O=C(NCC1CC1)[C@H]1C[C@H]2OCC[C@H]2N(CCc2ccccc2)C1.O=C(O)C(F)(F)F | -0.2328
5 | Cn1ncc2c1NC(=O)CC2c1cc(Cl)ccc1F (stereo not drawn) | -20.48
6 | CC(C)OCc1ncn2c1CN(Cc1cccs1)CCC2.O=C(O)C(F)(F)F | -1.604
7 | O=C(NC1(c2nccs2)CCCC1)c1cc(C2CC2)on1 | 7.107
8 | COc1cccc(-c2cccc(-c3ccn(CC4COCCO4)n3)c2)n1 (stereo not drawn) | -12.43
9 | Cc1sc2nc(CCN)nc(N(CCN(C)C)CC3CCCO3)c2c1C (stereo not drawn) | -25.67
10 | CN(C)C(=O)[C@@H]1CC[C@@H]2[C@@H](CCN2Cc2nccs2)O1.O=C(O)C(F)(F)F | 11.33
11 | Cl.NC(=O)C1CNCCN1C(=O)COc1ccccc1 (stereo not drawn) | -11.48
12 | Cn1ccnc1-c1ccc(NCCC2COc3ccccc3O2)nn1 (stereo not drawn) | 44.06
13 | Cn1nnc2c1CCN(Cc1nccs1)C2COCc1ccccc1.O=C(O)C(F)(F)F (stereo not drawn) | 7.839
14 | COC(=O)CSc1nnc(CCNC(=O)OC(C)(C)C)o1 | 12.63
15 | CN(CCc1cccs1)C1CCCN(Cc2noc(C3CC3)n2)C1 (stereo not drawn) | 32.3
16 | CNC(C(=O)OC)c1cc(F)ccc1F.Cl (stereo not drawn) | 1.092
17 | Cc1c[nH]c(CN2CCC3(CCCN(Cc4ccc(F)c(F)c4)C3)C2)n1 (stereo not drawn) | 58.72
18 | CS(=O)(=O)N[C@@H]1CN(C(=O)c2cccnc2)[C@@H]2CCCO[C@@H]21.O=C(O)C(F)(F)F | -22.75
19 | COc1cc(CN(CCCN(C)C)Cc2ccccn2)cc2c1OCO2.O=C(O)CC(O)(CC(=O)O)C(=O)O | -27.2
20 | COc1nn(C)c2c1CCCN(C(=O)c1cccc3cccnc13)C2.O=C(O)C(F)(F)F | -1.629
21 | CN(C)CCOCc1nnc2n1CCN(CC1CC1)CC2.O=C(O)C(F)(F)F.O=C(O)C(F)(F)F | -19.96
22 | Cc1ccoc1C(=O)N1CCc2ccc(=O)n(CCN(C)C)c2CC1.O=C(O)C(F)(F)F | -10.47
23 | Cc1cc(=O)[nH]c(-n2nc(C)c(CCC(=O)NCC(C)C)c2C)n1 | 98.01
24 | CCOCC(=O)Nc1nccn1Cc1ccc(Br)cc1 | 106.8

Row | Structure (SMILES) | Percent Effect [%]
25 | Cc1ccc(CN2C[C@H]3C[C@H](C(=O)Nc4cccnc4)[C@@H](C2)O3)cc1 | 0.4433
26 | O=C(Nc1ccccc1)N1C(CO)[C@]2(O)CC[C@H]1CC2 (stereo partly drawn) | -13.23
27 | c1ccc(C2CCN(c3cncc(-n4cccn4)n3)CC2)cc1 | -1.073
28 | C=C/C=c1\c(=C/C)oc2c(NCc3ccccc3)nc(CC)nc12 | 75.04
29 | CCc1ccc(CN2CCc3ncnc(-c4cccnc4)c3CC2)o1.O=C(O)C(F)(F)F.O=C(O)C(F)(F)F | -16.65
30 | Cc1ccc(CN(CCCn2ccnc2)Cc2cccs2)s1.O=C(O)CC(O)(CC(=O)O)C(=O)O | 106
31 | O=C(O)CC(O)(CC(=O)O)C(=O)O.O[C@@]1(c2ccccn2)CC[C@H]2CN(Cc3ccccn3)C[C@H]21 | 3.038
32 | O=C(O)C(F)(F)F.c1cnc(N2CCO[C@@H]3CN(Cc4ccoc4)C[C@@H]3C2)nc1 | -2.175
33 | COc1ccc(CCC2CCCCN2)cc1.Cl (stereo not drawn) | -16.14
34 | O=C1N(Cc2ccc(F)c(F)c2)CCCC12CCN(C1CCCC1)C2 (stereo not drawn) | 48.94
35 | CCOCC1c2c(ncn2C)CCN1C(=O)c1cscn1 (stereo not drawn) | 57.96
36 | CC(C)N(Cc1ccccn1)Cc1nc2c(cnn2C)c(=O)[nH]1 | 66.99
37 | CCN(C)C(=O)c1cnc(-c2noc3cc(N4CCCCC4)ccc23)s1 | 85.74
38 | Cc1cc2n(n1)CCN(c1nc(N(C)C)nc3c1CCNC3)C2 | 7.698
39 | CC(NC(=O)NCCCN1CCCC1)c1nncn1C (stereo not drawn) | -5.961
40 | Cc1ccc2nc(CN(C)Cc3n[nH]c4c3CCCCC4)[nH]c2c1C | 106.9
41 | COc1ccnc(CN2CCCC(CCc3ccccc3)C2)c1OC (stereo not drawn) | 22.56
42 | Cc1cc(C2CCCN(CC(=O)N3CCCc4ccccc43)C2)n[nH]1 (stereo not drawn) | -30.42
43 | CCN1CCC2(CCN(c3ncccn3)CC2)C1=O.O=C(O)C(F)(F)F | -1.865
44 | O=C(Nc1ccc(F)cc1)C1CSCN1 (stereo not drawn) | 55.12
45 | CN(Cc1ccccc1OC(F)(F)F)C(=O)C1CCCN(C(N)=O)C1 (stereo not drawn) | 92.25
46 | Cc1noc(C)c1CN1CCn2cc(CNc3ccccn3)nc2C1.O=C(O)C(F)(F)F.O=C(O)C(F)(F)F | 4.3
47 | CCN(CC)c1ccc(NS(=O)(=O)c2cnn(C)c2)cn1 | -23.7
48 | Cc1ccc(N2CCN(C(=O)CN3C[C@@H]4CC[C@H]3C4)CC2=O)cc1 | -8.228

Row | Structure (SMILES) | Percent Effect [%]
49 | Cc1ccc(CN2CCC(O)(Cn3ccc4ncccc43)CC2)o1.Cl | -13.38
50 | Cc1cc(C2CCCN2Cc2cccc(C(=O)Nc3nccs3)c2)no1 (stereo not drawn) | -4.082
51 | CN(C)c1nc(N)nc(CN2CCCC2c2ccsc2)n1 (stereo not drawn) | 64.16
52 | CC(C)N(C)Cc1cncc2c1CCN(C1CCOCC1)C2.Cl.Cl.Cl | 21.63
53 | O=S(=O)(C/C=C/c1ccccc1)Cc1nc(C2CC2)no1 | 19.84
54 | COc1ccc(CC(=O)NCC(O)c2sccc2C)cc1OC (stereo not drawn) | 0.2606
55 | CCN(CC)C(=O)CSc1nnc(CCNC(=O)OC(C)(C)C)o1 | 3.451
56 | Cl.O=C(C1CCCC1)N1C[C@@H](c2ccsc2)[C@@H]2CN(C3CCCC3)CC[C@@H]21 | 3.962
57 | O=C(O)C(F)(F)F.O=C(O)C(F)(F)F.c1cncc(N2CCCn3nnc(CN4CCCCC4)c3C2)c1 | 0.6199
58 | COc1cccc([C@@H]2N[C@H](c3nccs3)Cc3ccsc32)c1OC | 50.14
59 | CC1COC2(CCN(C(=O)Cc3ccncc3)CC2)C1.O=C(O)C(F)(F)F (stereo not drawn) | 19.29
60 | CNC(=O)CN1CCCC12CCN(C(=O)c1ccoc1)CC2.O=C(O)C(F)(F)F | 6.336
61 | CC(C)n1cc(N2Cc3nc(N4CCOCC4)ncc3C2=O)cn1 | -21.77
62 | O=C(O)C(F)(F)F.O=C(c1cccc(O)c1)N1CCC2(CCN2c2ncccn2)C1 (stereo not drawn) | 1.113
63 | CC(C)c1cc(=O)[nH]c(-n2nc(C3CC3)cc2N)n1 | 103
64 | O=C(Nc1ccc(N2CCCCC2)nc1)N1CCc2sccc2C1 | 18.45
65 | c1ccc2nc(N3CCOC(Cn4cccn4)C3)cnc2c1 (stereo not drawn) | -17.06
66 | CCN(C)c1ncnc2c1CCN(Cc1ccsc1)CC2.O=C(O)C(F)(F)F.O=C(O)C(F)(F)F | -17.94
67 | Cc1cccc(CN2C[C@@H]3OCCN(CC(=O)N(C)C)[C@@H]3C2)c1.O=C(O)C(F)(F)F | 42.49
68 | Cn1cc(CN2CCC(F)(F)C3(CCN(c4ncccn4)C3)C2)cn1.O=C(O)C(F)(F)F.O=C(O)C(F)(F)F (stereo not drawn) | -18.65
69 | O=C1c2cnc(N3CCOCC3)nc2CN1C1CCS(=O)(=O)C1 (stereo not drawn) | 3.438
70 | c1cnn(CCN2CCOC(Cn3cccn3)C2)c1 (stereo not drawn) | -7.25
71 | COc1c(CNC(c2cccc(F)c2)c2nccn2C)c(C)nn1C (stereo not drawn) | -20.66
72 | O=C(O)C(F)(F)F.c1csc(CN2CCn3c(Cn4cncn4)cnc3C2)n1 | -82.66

Row | Structure (SMILES) | Percent Effect [%]
73 | Cc1[nH]/c(=N\C(=O)c2csc(NCC(C)C)n2)sc1C | 103.2
74 | CCOC(=O)CSc1nnc([C@@H](N)CC(C)C)o1.Cl | -13.08
75 | CCc1nnc2n1CCN(Cc1ncc(-c3ccccc3)o1)C2 | 76.57
76 | COc1ccccc1C(=O)N1CCNCC1C(N)=O.Cl (stereo not drawn) | 5.705
77 | O=C(O)C(F)(F)F.O=C(O)C(F)(F)F.O=C(c1c[nH]cn1)N1CCC(F)(F)C2(CCN(c3ccccn3)C2)C1 (stereo not drawn) | 6.804
78 | Cc1csc(NCC(=O)c2c[nH]c3ccccc23)n1.I | 13.99
79 | CN(C)C(=O)COC[C@@H]1CC[C@H]2[C@H](CCN2c2ccccn2)O1.O=C(O)C(F)(F)F | -1.761
80 | CC(C)NC(=O)CN1CCC(c2cccc(F)c2)C1 (stereo not drawn) | -24.09
81 | O=C(CSCC1CC1)N1CCCC(c2nccn2Cc2ccccn2)C1 (stereo not drawn) | -24.76
82 | Cc1nc2[nH]cnc(NCCN3CCOCC3)c-2n1 | -1.565
83 | N#Cc1ccc(N2CCCC3(CCC(=O)N3CC3CC3)CC2)nc1.O=C(O)C(F)(F)F (stereo not drawn) | 42.6
84 | COCCN1Cc2nccn2CC(COCc2csc(C)n2)C1.O=C(O)C(F)(F)F.O=C(O)C(F)(F)F (stereo not drawn) | 2.482
85 | CC(=O)N1N=C(c2ccccc2)OC1C(=O)NCCOc1ccccc1 (stereo not drawn) | 46.95
86 | Cc1sc(NC(=O)CN(C)CCOc2cccc(F)c2)c(C)c1C | 3.214
87 | CCOCC(=O)N1CCC2(CC1)CC(c1ccccc1)CO2 (stereo not drawn) | 16.4
88 | COc1cc(N2CC[C@@H](O)[C@@H]2Cc2cccnc2)ncn1.O=C(O)C(F)(F)F | 0.6687
89 | O=C(O)C(F)(F)F.O=C1Nc2ccccc2C12CCN(c1nccs1)CC2 | -0.7259
90 | CS(=O)(=O)N1CCC(Nc2ccc(C#N)c(C(F)(F)F)c2)CC1 | -3.037
91 | COCC(=O)N1CCCCC1c1ccnc(Nc2ncc(C)s2)n1 (stereo not drawn) | -16.88
92 | Cc1oc(-c2ccc(Cl)cc2)nc1C(=O)NC1=NCCS1 | 105.8
93 | CC(C)c1noc(CS(=O)(=O)CC(=O)NCc2ccccc2)n1 | 49.68
